Laboratory results as given in PubChem BioAssay (NCATS).
Results filed as inconclusive are left out. A number with no mark means an inactive call. Active and inactive are the calls of the source. Calls come from the whole dose curve; as a rule, active = well fitted inhibition curve with a large enough effect; inconclusive = small, poorly fitted or top-dose-only effect; inactive = no such curve, though single readings can be large or run the other way.

experiment: BET inhibitor-based combinations targeting novel dependencies in MECOM-rearranged (r) AML: MV-4-11 cell line (AID 2202233); details: MV-4-11 AML viability, CellTiter-Glo luminescence, 48 h; series mostly up to 46 µM; viability, % of control: at the top concentration; note: nearly all actives have a fitted effect of over 45% in size
Text: Ecotropic viral insertion site 1 (EVI1) is located on chromosome 3q26.2 as part of the MECOM (MDS and EVI1 complex) locus. Under normal hematopoiesis, EVI1 is a regulator of hematopoietic stem cell maintenance and self-renewal and EVI1 levels decrease as the cells differentiate. In approximately 5-10% of de novo acute myeloid leukemia (AML) EVI1 is aberrantly expressed, including Chromosomal inv(3)(q21;q26.2) or t(3;3)(q21;q26.2) alterations (MECOM-r) that account for about 50% of AML with EVI1 overexpression 31. AMLs with high levels of EVI1 have a poor prognosis and an overall survival time averaging between 10-14 months. EVI1 overexpression confers resistance in leukemia cells, highlighting the need to develop new targeted therapies for EVI1 overexpressing AMLs. Here, we performed an unbiased chemical drug screening by evaluating the single agent activity of a collection of 2,480 oncology-focused, approved and investigational drugs (NCATS Mechanism Interrogation Plates, MIPE v5.0) against a panel of seven AML cell lines. These included four MECOM-r cell-lines (AML-191, AML-194, UCSD-AML1 and HNT-34) and three non-MECOM-r AMLs (MV4-11, OCI-AML3 and SET-2). Exploiting the mechanistic redundancy built in the library, we identified target-level sensitivities in MECOM-r AML cells and relative activity as compared to other AML subtypes.
A collection of 2480 mechanistically annotated dugs (MIPE v5.0) was used to screen four 3q26.2 rearranged AML cell lines and three non-3q26.2 rearranged AML cell lines. This library purposely exploits redundancy by including multiple inhibitors of key onco-targets, while simultaneously encompassing mechanistic diversity, targeting more than 800 distinct mechanisms of action. Briefly, cells were seeded in 5 uL of growth media using a Multidrop Combi dispenser into 1536 well white polystyrene tissue culture treated plates (Corning) at a density of 500cells/well. For each cell-line, for each of the 2480 drugs in MIPE v5.0 library, an 11-point dose curve was generated via a 1536 pin-tool. Plates were incubated for 48 hr at standard incubator conditions, covered by a stainless steel gasketed lid to prevent evaporation. Cell viability was determined by luminescence based, Cell Titer Glo assay (Promega). In detail, 3 uL of Cell Titer Glo were added to each well and plates were incubated at room temperature for 15 min with a stainless-steel lid in place. Luminescence readings were taken using a Viewlux (PerkinElmer) with a 2 s exposure time per plate. Compound dose-response curves were normalized to DMSO and empty well controls on each plate. Quantitative drug activity data from dose-response curves was determined utilizing area Under the Curve (AUC) and Z-transformed AUC (Z-AUC, a mean-centering transformation applied to each individual cell-line screened).
Potency is the fitted concentration of half-maximal effect.

SMILES	Potency	viability, % of control
C=C1CCC2[C@](C)(CO)C(O)CC[C@]2(C)C1C/C=C1/C(=O)OCC1O (stereo not given in full)	3.32 µM (active)	
COc1cc(N2CCN(C)CC2)ccc1Nc1ncc2c(n1)N(C)c1ccccc1C(=O)N2	18.6 µM (active)	
CNC(=O)Cn1cc(-c2ccc3c(c2)C(F)CC32NC(=O)N(CC(=O)N(Cc3ccc(F)cc3)[C@@H](C)C(F)(F)F)C2=O)cn1 (stereo not given in full)	11.8 µM (active)	
O=C(/C=C/c1ccc(Cl)cc1)N1CCC2(CC1)CN(Cc1ccc(Cl)c(Cl)c1)C(=O)O2	20.9 µM (active)	
CCCCCCCOc1ccc(CCC(N)(CO)CO)cc1C(F)(F)F	14.8 µM (active)	
O=C(O)CCNc1cc(N2CCc3ccccc3CC2)nc(-c2cccnc2)n1		131%
C[C@]1(C(=O)N(CCCC(=O)O)Cc2cccc(Cl)c2)CCN1C(=O)c1csc2ccccc12		112%
CO[C@H]1C(=O)[C@]2(C)[C@@H](OC)C[C@H]3OC[C@@]3(OC(C)=O)[C@H]2[C@H](OC(=O)c2ccccc2)[C@]2(O)C[C@H](OC(=O)[C@H](O)[C@@H](NC(=O)OC(C)(C)C)c3ccccc3)C(C)=C1C2(C)C	0.0023 µM (active)	
CN1CCN(c2ccc(Nc3ncc4cc(C#N)c(=O)n(C5CCCC5)c4n3)cc2)CC1	0.186 µM (active)	
Cc1c(-c2ccc(-c3ccccc3F)cc2)nc2ccc(F)cc2c1C(=O)O	0.209 µM (active)	
CC1(C)CCC2(CC1)N[C@@H](C(=O)N[C@@H]1CC[C@@H](C(N)=O)OC1)[C@H](c1ccnc(Cl)c1F)[C@]21C(=O)Nc2cc(Cl)ccc21	0.0715 µM (active)	
CC(C)(O)CS(=O)(=O)Nc1ccc2c(c1)CCN(C(=O)COc1cccnc1)C2	0.105 µM (active)	
CCc1cc(/C(C)=N/OCc2ccc(C3CCCCC3)c(C(F)(F)F)c2)ccc1CN1CC(C(=O)O)C1	8.33 µM (active)	
C#Cc1cccc(Nc2ncnc3cc(OCCOC)c(OCCOC)cc23)c1	5.9 µM (active)	
C[C@@H]1CC2C3C[C@H](F)C4=CC(=O)C=C[C@]4(C)[C@@]3(F)[C@@H](O)C[C@]2(C)[C@@]1(OC(=O)c1ccco1)C(=O)SCF (stereo not given in full)	20.9 µM (active)	
CCCc1cc(C(=O)N[C@H](Cc2ccc(-c3cccc(OC(F)(F)F)c3)nc2)C(=O)N[C@@H]2CCNC2)sc1C	9.34 µM (active)	
C=C1/C(=C/C=C2\CCCC3(C)[C@@H]([C@H](C)/C=C/C=C/C(O)(CC)CC)CC[C@@H]23)C[C@@H](O)C[C@@H]1O (stereo not given in full)	5.25 µM (active)	
Clc1cccc(-c2ccc(-c3nnc(CCCc4ccc5cccnc5n4)o3)cc2)c1		105%
COc1ncc(Nc2ncc([C@H](C)N3CCN(S(C)(=O)=O)CC3)cc2-c2nc(C)nc(N)n2)cc1F	0.0417 µM (active)	
C[C@@H]1C(=O)OC2[C@H](O)[C@]34[C@H]5C[C@@H](C(C)(C)C)[C@]36[C@@H](OC(=O)[C@@H]6O)O[C@@]4(C(=O)O5)[C@]21O (stereo not given in full)		120%

SMILES	Potency	viability, % of control
Fc1cccc(-n2cnc3c(NCc4nc5c(F)c(F)ccc5[nH]4)nc(N4CCOCC4)nc32)c1	0.263 µM (active)	
CN1N=C(N)c2cn([C@@H]3O[C@H](COP(=O)(O)O)[C@@H](O)[C@@H]3O)c3ncnc1c23	0.525 µM (active)	
CC(C)(C)NC(=O)c1cncn1C1CCN(c2ccc(-c3nnc(C(F)(F)F)o3)cn2)CC1	5.25 µM (active)	
CC[C@]12C=CCN3CC[C@@]4(c5cc([C@@]6(C(=O)OC)CC7C[C@@H](C(C)(F)F)CN(Cc8c6[nH]c6ccccc86)C7)c(OC)cc5N(C)[C@H]4[C@@](O)(C(=O)OC)[C@@H]1OC(C)=O)[C@@H]32 (stereo not given in full)	0.417 µM (active)	
CC(C)C[C@H](NC(=O)[C@H](Cc1ccccc1)NC(=O)OCc1ccccc1)C(=O)C=O		93.1%
CNS(=O)(=O)c1ccc2c(c1)/C(=C/c1[nH]c3c(c1CCCN1CCN(C)CC1)CCCC3)C(=O)N2	1.18 µM (active)	
CCOC(=N)c1nc2ccc3ncnc(Nc4cc(F)c(F)cc4Cl)c3c2s1	16.6 µM (active)	
NC(=O)c1cnc2[nH]ccc2c1NC1C2CC3C[C@H]1CC(O)(C3)C2 (stereo not given in full)	0.209 µM (active)	
CCCS(=O)(=O)c1nc(NC2CC2)cc(-c2ccc3c(ccn3C3CC(C)(C)NC(C)(C)C3)c2)n1	2.48 µM (active)	
Cc1ccc(Sc2ccccc2N2CCNCC2)c(C)c1	20.9 µM (active)	
CCC(=O)NC[C@H](Cc1ccc(OCCc2nc(-c3ccccc3)oc2C)cc1)N/C(C)=C\C(=O)c1ccc(C(F)(F)F)cc1	23.5 µM (active)	
C[C@H]1CC2[C@@H]3CCC4=CC(=O)C=C[C@]4(C)[C@@]3(F)[C@@H](O)C[C@]2(C)[C@@]1(O)C(=O)CO (stereo not given in full)		141%
Cc1c(NC(=O)c2cc(C(N)=O)nc3cc(F)ccc23)c(C(F)(F)F)nn1Cc1ccc(C(C)(C)C)cc1		81%
COC(=O)Nc1nc2ccc(C(=O)c3ccccc3)cc2[nH]1	0.525 µM (active)	
CS(=O)(=O)c1ccc(-c2cnc(NCc3ccco3)n3cnnc23)cc1		74.3%
COc1cc2c(cc1OC)CN(CCc1ccc(-n3nnc(-c4cc(OC)c(OC)cc4NC(=O)c4cc(=O)c5ccccc5o4)n3)cc1)CC2		93.2% [at 0.315 µM]
Cc1cnc(Nc2ccc(F)cc2Cl)nc1-c1c[nH]c(C(=O)NC(CO)c2cccc(Cl)c2)c1 (stereo not given)	0.296 µM (active)	
O=C(/C=C/c1cccnc1)NCCCCC1CCN(C(=O)c2ccccc2)CC1	0.0209 µM (active)	
C[C@@H]1COCCN1c1cc(-c2ccnn2C)c2ccnc(-c3ccn[nH]3)c2n1	0.118 µM (active)	
O=C(NC1CC1)c1cccc(-c2ccc3c(NC(=O)C4CC4)n[nH]c3c2)c1	8.33 µM (active)	
